# Results as given in ChEMBL document CHEMBL1961873, “Compounds: GSK PKIS; Assays: Nanosyn kinase panel” (2012).
# Legend:
# [1] = molecular target: Protein kinase C gamma type (Homo sapiens) (UniProt P05129); settings: at 1 µM;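 further: each value is an averaged percent inhibition of the enzyme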
# [2] = molecular target: T1, Protein kinase C iota type (Homo sapiens) (UniProt P41743); settings: at 0.1 µM
# T1 sequence (whole entry): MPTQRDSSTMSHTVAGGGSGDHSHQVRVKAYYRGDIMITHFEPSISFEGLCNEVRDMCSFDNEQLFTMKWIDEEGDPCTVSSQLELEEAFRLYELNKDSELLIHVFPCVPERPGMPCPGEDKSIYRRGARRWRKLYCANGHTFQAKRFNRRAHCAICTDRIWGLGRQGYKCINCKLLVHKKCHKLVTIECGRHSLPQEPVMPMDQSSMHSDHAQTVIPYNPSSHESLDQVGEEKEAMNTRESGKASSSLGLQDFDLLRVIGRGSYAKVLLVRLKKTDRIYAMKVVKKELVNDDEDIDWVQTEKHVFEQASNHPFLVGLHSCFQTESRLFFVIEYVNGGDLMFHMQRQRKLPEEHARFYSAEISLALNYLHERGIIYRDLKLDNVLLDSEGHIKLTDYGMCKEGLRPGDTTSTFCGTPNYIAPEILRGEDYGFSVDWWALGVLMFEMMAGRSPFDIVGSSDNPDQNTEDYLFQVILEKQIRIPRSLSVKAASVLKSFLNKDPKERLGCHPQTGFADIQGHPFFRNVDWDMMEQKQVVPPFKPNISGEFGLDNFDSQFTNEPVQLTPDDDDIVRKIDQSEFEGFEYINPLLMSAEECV
# [3] = molecular target: T1, Protein kinase C iota type (Homo sapiens); settings: at 1 µM
# [4] = molecular target: Protein kinase C theta type (Homo sapiens) (UniProt Q04759); settings: at 0.1 µM
# Sequence of Protein kinase C theta type (Homo sapiens) (Q04759 whole entry, looked up): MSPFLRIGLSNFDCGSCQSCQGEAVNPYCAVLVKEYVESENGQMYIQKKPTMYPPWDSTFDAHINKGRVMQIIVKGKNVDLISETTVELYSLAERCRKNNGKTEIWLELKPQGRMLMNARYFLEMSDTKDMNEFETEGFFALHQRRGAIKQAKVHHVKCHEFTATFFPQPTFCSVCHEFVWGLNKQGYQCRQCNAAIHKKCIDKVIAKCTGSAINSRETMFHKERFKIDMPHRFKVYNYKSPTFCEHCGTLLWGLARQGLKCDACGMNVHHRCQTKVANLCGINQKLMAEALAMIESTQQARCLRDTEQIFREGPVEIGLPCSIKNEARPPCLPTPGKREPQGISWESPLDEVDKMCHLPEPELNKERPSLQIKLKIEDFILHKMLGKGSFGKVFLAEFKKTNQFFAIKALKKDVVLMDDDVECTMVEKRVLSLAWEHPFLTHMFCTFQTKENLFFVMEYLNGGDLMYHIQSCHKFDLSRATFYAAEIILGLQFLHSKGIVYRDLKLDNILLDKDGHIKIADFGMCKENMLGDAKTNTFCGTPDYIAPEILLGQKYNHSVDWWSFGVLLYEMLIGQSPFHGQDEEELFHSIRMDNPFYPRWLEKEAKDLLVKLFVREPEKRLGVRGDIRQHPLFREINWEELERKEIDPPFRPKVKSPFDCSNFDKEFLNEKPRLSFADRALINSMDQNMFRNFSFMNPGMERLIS
# [5] = molecular target: Protein kinase C theta type (Homo sapiens) (UniProt Q04759); settings: at 1 µM
# [6] = molecular target: Protein kinase C beta type (Homo sapiens) (UniProt P05771); settings: at 0.1 µM
# Sequence of Protein kinase C beta type (Homo sapiens) (P05771 2-671 limits assumed): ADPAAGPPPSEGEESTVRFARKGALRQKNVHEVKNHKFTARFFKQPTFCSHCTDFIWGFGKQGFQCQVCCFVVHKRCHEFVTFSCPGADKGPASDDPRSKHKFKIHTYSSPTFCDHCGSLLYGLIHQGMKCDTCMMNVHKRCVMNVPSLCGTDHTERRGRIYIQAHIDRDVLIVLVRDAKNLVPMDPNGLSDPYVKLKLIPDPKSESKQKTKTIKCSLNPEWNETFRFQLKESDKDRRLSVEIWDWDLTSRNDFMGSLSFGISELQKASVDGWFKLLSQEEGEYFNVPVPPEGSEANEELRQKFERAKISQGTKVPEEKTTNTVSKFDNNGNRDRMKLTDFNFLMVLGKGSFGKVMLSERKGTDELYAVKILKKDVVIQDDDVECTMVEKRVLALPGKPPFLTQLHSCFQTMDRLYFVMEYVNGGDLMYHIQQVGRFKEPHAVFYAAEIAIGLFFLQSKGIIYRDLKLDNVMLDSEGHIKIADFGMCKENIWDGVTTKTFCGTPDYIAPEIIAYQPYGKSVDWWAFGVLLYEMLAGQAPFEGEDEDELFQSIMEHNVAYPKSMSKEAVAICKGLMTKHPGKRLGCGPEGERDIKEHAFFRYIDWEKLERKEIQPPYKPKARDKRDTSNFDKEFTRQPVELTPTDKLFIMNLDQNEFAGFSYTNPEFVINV
# [7] = molecular target: Protein kinase C beta type (Homo sapiens) (UniProt P05771); settings: at 1 µM
# [8] = molecular target: T2, Serine/threonine-protein kinase D1 (Homo sapiens) (UniProt Q15139); settings: at 0.1 µM
# T2 sequence (whole entry): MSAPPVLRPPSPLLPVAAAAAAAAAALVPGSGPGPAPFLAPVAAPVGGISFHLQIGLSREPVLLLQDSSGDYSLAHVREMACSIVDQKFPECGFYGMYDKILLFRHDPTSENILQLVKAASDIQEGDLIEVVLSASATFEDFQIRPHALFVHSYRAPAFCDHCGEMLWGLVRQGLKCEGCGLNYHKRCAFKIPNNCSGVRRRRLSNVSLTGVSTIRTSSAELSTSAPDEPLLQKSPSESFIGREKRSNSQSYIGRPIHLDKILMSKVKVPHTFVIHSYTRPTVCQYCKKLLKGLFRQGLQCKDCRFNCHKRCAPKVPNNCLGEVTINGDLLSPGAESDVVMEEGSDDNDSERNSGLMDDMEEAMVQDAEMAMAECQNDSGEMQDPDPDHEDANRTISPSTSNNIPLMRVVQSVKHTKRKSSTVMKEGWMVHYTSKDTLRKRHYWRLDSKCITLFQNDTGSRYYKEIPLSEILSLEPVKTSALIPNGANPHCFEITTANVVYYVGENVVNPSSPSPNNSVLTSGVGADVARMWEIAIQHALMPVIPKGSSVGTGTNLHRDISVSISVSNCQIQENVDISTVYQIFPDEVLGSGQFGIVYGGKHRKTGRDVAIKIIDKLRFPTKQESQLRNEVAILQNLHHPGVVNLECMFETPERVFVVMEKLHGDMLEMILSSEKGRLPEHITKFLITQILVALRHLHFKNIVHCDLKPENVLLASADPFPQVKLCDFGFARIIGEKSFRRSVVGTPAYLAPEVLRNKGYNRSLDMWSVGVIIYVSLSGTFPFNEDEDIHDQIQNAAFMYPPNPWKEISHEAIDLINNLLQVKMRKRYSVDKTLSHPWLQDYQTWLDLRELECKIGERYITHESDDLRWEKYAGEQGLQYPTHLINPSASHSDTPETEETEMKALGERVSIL
# [9] = molecular target: T2, Serine/threonine-protein kinase D1 (Homo sapiens); settings: at 1 µM
# [10] = molecular target: T3, Serine/threonine-protein kinase D2 (Homo sapiens) (UniProt Q9BZL6); settings: at 0.1 µM
# T3 sequence (whole entry): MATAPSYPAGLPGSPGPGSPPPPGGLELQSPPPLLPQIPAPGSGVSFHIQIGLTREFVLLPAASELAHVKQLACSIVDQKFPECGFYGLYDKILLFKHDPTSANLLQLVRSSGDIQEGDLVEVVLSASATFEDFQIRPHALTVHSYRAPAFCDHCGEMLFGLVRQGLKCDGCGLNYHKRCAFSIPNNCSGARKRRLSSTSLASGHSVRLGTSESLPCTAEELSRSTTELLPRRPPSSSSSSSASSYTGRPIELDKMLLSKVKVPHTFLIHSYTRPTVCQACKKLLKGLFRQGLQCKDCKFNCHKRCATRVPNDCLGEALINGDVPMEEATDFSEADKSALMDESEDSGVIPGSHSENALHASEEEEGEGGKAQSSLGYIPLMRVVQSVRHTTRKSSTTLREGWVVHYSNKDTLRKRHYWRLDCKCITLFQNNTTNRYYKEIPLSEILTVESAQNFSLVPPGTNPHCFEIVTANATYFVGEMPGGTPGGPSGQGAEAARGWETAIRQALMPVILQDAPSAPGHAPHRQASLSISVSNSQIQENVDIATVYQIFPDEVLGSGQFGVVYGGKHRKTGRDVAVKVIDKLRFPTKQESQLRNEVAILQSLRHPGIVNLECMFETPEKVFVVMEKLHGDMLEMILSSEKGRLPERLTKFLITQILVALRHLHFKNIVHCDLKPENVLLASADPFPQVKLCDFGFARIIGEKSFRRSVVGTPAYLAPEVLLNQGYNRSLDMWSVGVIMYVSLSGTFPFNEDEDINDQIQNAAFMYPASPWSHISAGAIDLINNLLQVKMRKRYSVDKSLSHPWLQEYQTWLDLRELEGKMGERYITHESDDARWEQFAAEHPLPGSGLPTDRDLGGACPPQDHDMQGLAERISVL
# [11] = molecular target: T3, Serine/threonine-protein kinase D2 (Homo sapiens); settings: at 1 µM
# [12] = molecular target: T4, Serine/threonine-protein kinase D3 (Homo sapiens) (UniProt O94806); settings: at 0.1 µM
# T4 sequence (whole entry): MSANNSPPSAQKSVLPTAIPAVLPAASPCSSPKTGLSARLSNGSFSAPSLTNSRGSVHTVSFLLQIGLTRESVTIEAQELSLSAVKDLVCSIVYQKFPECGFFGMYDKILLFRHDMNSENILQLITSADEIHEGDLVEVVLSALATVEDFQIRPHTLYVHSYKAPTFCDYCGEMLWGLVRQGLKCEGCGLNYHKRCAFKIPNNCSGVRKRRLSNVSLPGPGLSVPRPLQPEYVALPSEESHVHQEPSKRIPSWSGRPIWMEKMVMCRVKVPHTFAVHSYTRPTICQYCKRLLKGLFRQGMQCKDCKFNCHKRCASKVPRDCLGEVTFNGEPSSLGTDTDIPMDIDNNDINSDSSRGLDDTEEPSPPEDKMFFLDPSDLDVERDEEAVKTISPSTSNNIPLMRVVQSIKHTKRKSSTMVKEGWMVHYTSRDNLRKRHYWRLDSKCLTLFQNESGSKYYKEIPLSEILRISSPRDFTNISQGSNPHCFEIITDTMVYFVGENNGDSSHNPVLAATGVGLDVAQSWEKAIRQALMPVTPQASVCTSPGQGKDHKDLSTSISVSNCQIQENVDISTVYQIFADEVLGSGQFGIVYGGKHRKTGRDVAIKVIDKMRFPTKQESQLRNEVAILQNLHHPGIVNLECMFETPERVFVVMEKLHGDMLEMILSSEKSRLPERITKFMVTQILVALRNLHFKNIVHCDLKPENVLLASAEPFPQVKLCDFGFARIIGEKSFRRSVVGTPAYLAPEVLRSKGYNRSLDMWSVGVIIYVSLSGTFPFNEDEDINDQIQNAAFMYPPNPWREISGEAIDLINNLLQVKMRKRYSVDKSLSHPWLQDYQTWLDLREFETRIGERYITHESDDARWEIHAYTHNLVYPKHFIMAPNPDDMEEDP
# [13] = molecular target: T4, Serine/threonine-protein kinase D3 (Homo sapiens); settings: at 1 µM
# [14] = molecular target: T5, cGMP-dependent protein kinase 1 (Homo sapiens) (UniProt Q13976); settings: at 0.1 µM
# T5 sequence (whole entry): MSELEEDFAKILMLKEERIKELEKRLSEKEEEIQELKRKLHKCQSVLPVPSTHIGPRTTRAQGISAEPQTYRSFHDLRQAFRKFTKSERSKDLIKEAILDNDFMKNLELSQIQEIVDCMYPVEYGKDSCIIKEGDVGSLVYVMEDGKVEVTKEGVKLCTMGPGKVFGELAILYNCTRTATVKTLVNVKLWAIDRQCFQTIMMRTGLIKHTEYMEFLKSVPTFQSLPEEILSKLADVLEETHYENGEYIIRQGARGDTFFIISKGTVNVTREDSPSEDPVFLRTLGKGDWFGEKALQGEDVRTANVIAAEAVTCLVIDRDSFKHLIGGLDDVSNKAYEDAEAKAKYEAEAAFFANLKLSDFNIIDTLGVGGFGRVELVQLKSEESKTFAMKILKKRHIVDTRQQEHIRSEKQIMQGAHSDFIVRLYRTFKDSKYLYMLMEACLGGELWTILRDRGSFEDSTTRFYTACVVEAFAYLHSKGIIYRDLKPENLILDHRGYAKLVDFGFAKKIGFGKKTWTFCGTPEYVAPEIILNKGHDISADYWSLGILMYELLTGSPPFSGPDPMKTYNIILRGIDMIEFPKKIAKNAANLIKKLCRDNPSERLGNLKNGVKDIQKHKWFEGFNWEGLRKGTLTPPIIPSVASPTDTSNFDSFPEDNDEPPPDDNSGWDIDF
# [15] = molecular target: T5, cGMP-dependent protein kinase 1 (Homo sapiens); settings: at 1 µM
# [16] = molecular target: T6, cGMP-dependent protein kinase 2 (Homo sapiens) (UniProt Q13237); settings: at 0.1 µM
# T6 sequence (whole entry): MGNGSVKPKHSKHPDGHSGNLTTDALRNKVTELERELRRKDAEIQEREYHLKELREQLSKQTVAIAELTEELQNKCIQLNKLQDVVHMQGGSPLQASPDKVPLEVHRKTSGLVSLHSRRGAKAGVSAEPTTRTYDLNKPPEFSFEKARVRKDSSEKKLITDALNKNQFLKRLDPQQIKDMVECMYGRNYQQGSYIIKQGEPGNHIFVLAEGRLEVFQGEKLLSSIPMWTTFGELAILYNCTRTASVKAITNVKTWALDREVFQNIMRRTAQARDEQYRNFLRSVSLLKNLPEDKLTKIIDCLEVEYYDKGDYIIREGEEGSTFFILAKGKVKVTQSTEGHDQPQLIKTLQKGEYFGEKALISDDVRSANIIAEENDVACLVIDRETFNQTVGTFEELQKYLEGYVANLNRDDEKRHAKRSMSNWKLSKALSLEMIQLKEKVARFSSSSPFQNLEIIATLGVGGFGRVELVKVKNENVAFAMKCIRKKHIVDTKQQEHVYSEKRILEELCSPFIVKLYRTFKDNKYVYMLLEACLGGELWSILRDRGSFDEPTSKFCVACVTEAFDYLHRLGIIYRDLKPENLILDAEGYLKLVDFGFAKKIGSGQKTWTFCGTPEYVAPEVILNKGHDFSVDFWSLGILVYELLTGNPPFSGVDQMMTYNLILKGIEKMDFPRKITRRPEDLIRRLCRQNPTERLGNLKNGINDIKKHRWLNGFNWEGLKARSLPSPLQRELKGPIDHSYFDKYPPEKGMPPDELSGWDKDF
# [17] = molecular target: T6, cGMP-dependent protein kinase 2 (Homo sapiens); settings: at 1 µM
# [18] = molecular target: T7, cAMP-dependent protein kinase catalytic subunit PRKX (Homo sapiens) (UniProt P51817); settings: at 0.1 µM
# T7 sequence (whole entry): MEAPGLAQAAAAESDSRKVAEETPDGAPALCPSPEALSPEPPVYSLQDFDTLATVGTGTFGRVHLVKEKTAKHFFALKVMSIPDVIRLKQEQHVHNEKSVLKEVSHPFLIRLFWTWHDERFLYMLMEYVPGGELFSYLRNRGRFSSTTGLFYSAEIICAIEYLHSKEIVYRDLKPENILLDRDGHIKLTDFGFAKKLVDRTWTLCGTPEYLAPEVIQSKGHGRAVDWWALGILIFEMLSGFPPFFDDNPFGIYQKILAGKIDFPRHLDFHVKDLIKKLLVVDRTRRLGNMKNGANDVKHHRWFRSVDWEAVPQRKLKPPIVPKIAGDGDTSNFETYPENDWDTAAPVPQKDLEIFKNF
# [19] = molecular target: T7, cAMP-dependent protein kinase catalytic subunit PRKX (Homo sapiens); settings: at 1 µM
# [20] = molecular target: Rho-associated protein kinase 1 (Homo sapiens) (UniProt Q13464); settings: at 0.1 µM;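 further: values are mean percent inhibition of ROCK1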
# Sequence of Rho-associated protein kinase 1 (Homo sapiens) (Q13464 2-1354 limits assumed): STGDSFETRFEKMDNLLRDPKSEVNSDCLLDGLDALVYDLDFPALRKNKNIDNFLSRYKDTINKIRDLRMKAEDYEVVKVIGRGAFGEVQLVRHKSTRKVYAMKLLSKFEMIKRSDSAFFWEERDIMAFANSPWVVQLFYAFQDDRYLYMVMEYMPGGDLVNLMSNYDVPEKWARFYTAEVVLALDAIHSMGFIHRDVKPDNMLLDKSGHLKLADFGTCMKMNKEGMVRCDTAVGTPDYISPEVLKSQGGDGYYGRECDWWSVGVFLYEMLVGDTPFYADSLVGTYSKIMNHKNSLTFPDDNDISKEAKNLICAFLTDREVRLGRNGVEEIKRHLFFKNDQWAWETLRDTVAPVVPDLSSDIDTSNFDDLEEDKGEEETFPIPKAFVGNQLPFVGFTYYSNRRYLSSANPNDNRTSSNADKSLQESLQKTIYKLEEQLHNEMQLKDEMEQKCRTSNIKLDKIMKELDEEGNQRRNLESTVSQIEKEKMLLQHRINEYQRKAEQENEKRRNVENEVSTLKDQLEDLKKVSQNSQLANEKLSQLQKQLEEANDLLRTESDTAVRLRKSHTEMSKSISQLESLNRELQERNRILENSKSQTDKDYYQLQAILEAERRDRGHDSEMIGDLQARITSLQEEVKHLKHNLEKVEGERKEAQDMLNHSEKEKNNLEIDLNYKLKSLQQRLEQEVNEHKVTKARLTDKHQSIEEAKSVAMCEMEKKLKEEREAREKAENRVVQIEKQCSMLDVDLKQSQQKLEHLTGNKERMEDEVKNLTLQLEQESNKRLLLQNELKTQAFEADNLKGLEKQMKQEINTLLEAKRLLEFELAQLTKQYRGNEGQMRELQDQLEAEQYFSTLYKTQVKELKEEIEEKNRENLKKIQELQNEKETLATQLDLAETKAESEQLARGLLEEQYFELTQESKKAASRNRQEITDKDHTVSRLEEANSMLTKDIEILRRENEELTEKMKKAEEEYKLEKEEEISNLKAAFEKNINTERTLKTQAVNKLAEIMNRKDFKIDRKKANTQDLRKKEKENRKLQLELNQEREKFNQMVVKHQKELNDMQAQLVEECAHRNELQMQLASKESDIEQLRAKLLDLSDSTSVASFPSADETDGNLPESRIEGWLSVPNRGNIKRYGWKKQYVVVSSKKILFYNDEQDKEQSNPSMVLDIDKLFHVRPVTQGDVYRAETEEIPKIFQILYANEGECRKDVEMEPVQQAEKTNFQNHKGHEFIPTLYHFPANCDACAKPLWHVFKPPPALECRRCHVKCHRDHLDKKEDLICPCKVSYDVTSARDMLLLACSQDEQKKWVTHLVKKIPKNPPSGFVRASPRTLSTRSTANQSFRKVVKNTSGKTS
Structure (SMILES),inhibition [1],inhibition [2],inhibition [3],inhibition [4],inhibition [5],inhibition [6],inhibition [7],inhibition [8],inhibition [9],inhibition [10],inhibition [11],inhibition [12],inhibition [13],inhibition [14],inhibition [15],inhibition [16],inhibition [17],inhibition [18],inhibition [19],inhibition [20]
N#Cc1cccc(Nc2nccc(-c3cnn4ncccc34)n2)c1,31.2%,0.78%,1.84%,3.95%,14.2%,6.33%,30.2%,7.68%,49.5%,7.36%,46.8%,10.5%,54.9%,10.8%,50.2%,4.14%,25.9%,1.47%,2.66%,1.39%
COc1cccc(-n2ncc3c(N/N=C/c4ccc(C)cc4)ncnc32)c1,-9.04%,1.65%,1.86%,3.03%,4.16%,1.4%,2.79%,6.31%,10.7%,6.6%,8.29%,5.18%,9.61%,3.66%,7.27%,3.43%,5.99%,2.31%,4.53%,3.27%
